Data from PubChem BioAssay (Tox21).
Values joined by “and” are separate entries in the source; they are usually repeats but may differ in a detail not shown here. Equal values may be shown once. Records with an inconclusive call do not appear. More than one record can exist for a structure, and the calls need not agree. Active and inactive are the calls of the source. Unless noted, calls follow the shape of the dose curve; as a rule, active = well fitted curve in the direction sought with a large enough effect in the repeat runs; inconclusive = weak or mixed curves; inactive = no such curve, though single readings can be large; an effect the other way counts as inactive or inconclusive.

assay: qHTS assay to identify small molecule antagonists of the progesterone receptor (PR) signaling pathway - cell viability counter screen (AID 1346798); settings: PR-UAS-bla HEK293T viability, CellTiter-Glo luminescence, 16 h; series mostly up to 92.4 µM; activity change, negative = cytotoxicity: at the top concentration; also: nearly all actives have a fitted effect of over 50% in size
How it was run: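 Measures cytotoxicity in parallel with the PR antagonist reporter read: HEK293T PR-UAS-bla cells get compound and R5020 for 16 hr, and remaining viable cells are quantified by CellTiter-Glo luminescence.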
% is scaled to controls: 0 for no effect and ±100 for the full control effect.

Compound	activity change, negative = cytotoxicity	Potency
O=C(Cl)C(Cl)Cl	-14.7% (inactive)	–
S=C=S	-4.19% (inactive)	–
O=C1CC(=O)NC(=O)N1	-9.82% (inactive)	–
ClC1=C(Cl)C2(Cl)C(CBr)CC1(Cl)C2(Cl)Cl (configuration not stated)	–	inactive
CCOC(=O)c1ncn2c1CN(C)C(=O)c1c(I)cccc1-2	3.18% [at 42.5 µM] (inactive)	–
COc1ccccc1OC	10.3% (inactive)	–
c1cncc([C@@H]2CCCCN2)c1	-21.1% (inactive)	–
CC(Cc1ccccc1)NCCn1cnc2c1c(=O)n(C)c(=O)n2C (configuration not stated)	5.78% (inactive)	–
O=C(Cl)CCl	4.58% (inactive)	–
C=C1C[C@@H]2[C@H](CC[C@]3(C)C(=O)CC[C@@H]23)[C@@]2(C)C=CC(=O)C=C12	22.2% [at 42.5 µM] (inactive)	–
CCN(CCO)CCn1c(Cc2ccccc2)nc2c1c(=O)n(C)c(=O)n2C	0.549% [at 42.5 µM] (inactive)	–
O=C(Cl)C(Cl)(Cl)Cl	-4.41% (inactive)	–
CCOC(=O)C(Cl)Cc1cc(-n2nc(C)n(C(F)F)c2=O)c(F)cc1Cl (configuration not stated)	-1.2% (inactive)	–
Cc1cc(OC(=O)N(C)C)nn1C(=O)N(C)C	-1.36% (inactive)	–
O=C(O)c1c(Cl)ccc2cc(Cl)cnc12	-0.184% (inactive)	–
COP(=O)(OC)O/C(C)=C/C(=O)N(C)C	1.89% (inactive)	–
CS(=O)(=O)Cl	-3.76% (inactive)	–
CCC(C(N)=O)N1CCCC1=O (configuration not stated)	-5.2% [at 42.5 µM] (inactive)	–
CN(CCO)CCO	-25.6% (inactive)	–
C=CCCC#N	22.8% (inactive)	–
O=C(NC(O)C(Cl)(Cl)Cl)NC(O)C(Cl)(Cl)Cl (configuration not stated)	3.02% [at 42.5 µM] (inactive)	–
COc1cccc(C=O)c1	-16% (inactive)	–
CCC(C)C(C)(COC(N)=O)COC(N)=O (configuration not stated)	7.5% [at 42.5 µM] (inactive)	–

assay: qHTS assay to identify small molecule agonists of the progesterone receptor (PR) signaling pathway - cell viability counter screen (AID 1346799; calls by dose curve; also: nearly all actives have a fitted effect of over 45% in size; also: potency is read from the fitted curve at half-maximal effect); settings: PR-UAS-bla HEK293T viability, CellTiter-Glo luminescence, 16 h; series mostly up to 92.4 µM; activity change, negative = cytotoxicity: at the top concentration
How it was run: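 Using the same plates as the PR reporter screen, HEK293T PR-UAS-bla cells received compounds for 16 hr at 37C and were then lysed with CellTiter-Glo; luminescence was read 30 min later at room temperature.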

Compound	activity change, negative = cytotoxicity	Potency
CC(C)(C)C(=O)Cl	-1.99% (inactive)	–
O=C(Cl)C(Cl)Cl	-4.81% (inactive)	–
C/C=C/CC#N	-3.6% (inactive)	–
S=C=S	-4.15% (inactive)	–
O=C1CC(=O)NC(=O)N1	1.98% (inactive)	–
CCN(CCO)CCO	-4.83% (inactive)	–
ClC1=C(Cl)C2(Cl)C(CBr)CC1(Cl)C2(Cl)Cl (configuration not stated)	–	68.6 µM (active) and inactive
CCOC(=O)c1ncn2c1CN(C)C(=O)c1c(I)cccc1-2	6.63% [at 42.5 µM] (inactive)	–
COc1ccccc1OC	-9.65% (inactive)	–
c1cncc([C@@H]2CCCCN2)c1	-3.43% (inactive)	–
CCOP(=S)(OCC)Oc1ccc(Cl)cc1Cl	-0.218% (inactive)	–
CC(Cc1ccccc1)NCCn1cnc2c1c(=O)n(C)c(=O)n2C (configuration not stated)	11.1% (inactive)	–
CC(C)(O)C(Cl)(Cl)Cl	2.09% [at 42.5 µM] (inactive)	–
O=C(Cl)CCl	-18.7% (inactive)	–
N#CN	-2.93% [at 240 µM] (inactive)	–
CCN(CCO)CCn1c(Cc2ccccc2)nc2c1c(=O)n(C)c(=O)n2C	-5.89% [at 42.5 µM] (inactive)	–

Compound	activity change, negative = cytotoxicity	Potency
CC[C@H](N)c1ccccc1	31.2% (inactive)	–
C=CC1(C)OC(=O)N(c2cc(Cl)cc(Cl)c2)C1=O (configuration not stated)	–	54.2 µM (active) and inactive
CN=CNc1ccc(C)cc1C	2.96% (inactive)	–
O=C(Cl)C(Cl)(Cl)Cl	-17.5% (inactive)	–
CCOC(=O)C(Cl)Cc1cc(-n2nc(C)n(C(F)F)c2=O)c(F)cc1Cl (configuration not stated)	-4.91% (inactive)	–
Cc1cc(OC(=O)N(C)C)nn1C(=O)N(C)C	-3.54% (inactive)	–
O=C(O)c1c(Cl)ccc2cc(Cl)cnc12	-0.631% (inactive)	–
Cn1c(CCCC(=O)O)nc2cc(N(CCCl)CCCl)ccc21	3.7% [at 42.5 µM] (inactive)	–
CS(=O)(=O)Cl	12.5% (inactive)	–
CCC(C(N)=O)N1CCCC1=O (configuration not stated)	0.0581% [at 42.5 µM] (inactive)	–
CN(CCO)CCO	-13.9% (inactive)	–
NCCOS(=O)(=O)O	0.467% (inactive)	–
C=CCCC#N	11.6% (inactive)	–
O=C(NC(O)C(Cl)(Cl)Cl)NC(O)C(Cl)(Cl)Cl (configuration not stated)	3.1% [at 42.5 µM] (inactive)	–
COc1cccc(C=O)c1	-2.85% (inactive)	–
CCC(C)C(C)(COC(N)=O)COC(N)=O (configuration not stated)	11.5% [at 42.5 µM] (inactive)	–

assay: qHTS assay to identify small molecule antagonists of the TGF-beta/Smad signaling pathway - cell viability counter screen (AID 1346824); settings: SBE-bla HEK293T viability, CellTiter-Glo luminescence; series mostly up to 76.8 µM; viability change, negative = cytotoxic: at the top concentration; also: nearly all actives have a fitted effect of over 50% in size
How it was run: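 Cytotoxicity counter-screen run in the same wells as the beta-lactamase Smad reporter read: CellTiter-Glo luminescence after 30 min at room temperature. HEK 293T SBE-bla cells had 5 hr compound exposure at 37 C with TGF-beta1 (0.25 ng/mL stock).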

Compound	viability change, negative = cytotoxic	outcome
CC(C)(C)C(=O)Cl	-8.23% (inactive)	–
O=C1C2CC=CCC2C(=O)N1SC(Cl)(Cl)Cl (configuration not stated)	-15.3% (inactive)	–
O=C(Cl)C(Cl)Cl	11.7% (inactive)	–
C/C=C/CC#N	-0.889% (inactive)	–
S=C=S	0.739% (inactive)	–
O=C1CC(=O)NC(=O)N1	-15% (inactive)	–
ClC1=C(Cl)C2(Cl)C(CBr)CC1(Cl)C2(Cl)Cl (configuration not stated)	–	inactive
COc1ccccc1OC	4.53% (inactive)	–
c1cncc([C@@H]2CCCCN2)c1	0.204% (inactive)	–
CCOP(=S)(OCC)Oc1ccc(Cl)cc1Cl	-7.61% (inactive)	–
O=C(Cl)CCl	-7.57% (inactive)	–
C=C1C[C@@H]2[C@H](CC[C@]3(C)C(=O)CC[C@@H]23)[C@@]2(C)C=CC(=O)C=C12	-4.5% [at 35.3 µM] (inactive)	–
CCN(CCO)CCn1c(Cc2ccccc2)nc2c1c(=O)n(C)c(=O)n2C	-20.2% [at 35.3 µM] (inactive)	–
CC[C@H](N)c1ccccc1	-5.37% (inactive)	–
CN=CNc1ccc(C)cc1C	0.0632% (inactive)	–
O=C(Cl)C(Cl)(Cl)Cl	-4.37% (inactive)	–
CCOC(=O)C(Cl)Cc1cc(-n2nc(C)n(C(F)F)c2=O)c(F)cc1Cl (configuration not stated)	1.3% (inactive)	–
O=C(O)c1c(Cl)ccc2cc(Cl)cnc12	-13% (inactive)	–
COP(=O)(OC)O/C(C)=C/C(=O)N(C)C	-15.7% (inactive)	–
CCC(C(N)=O)N1CCCC1=O (configuration not stated)	-4.32% [at 35.3 µM] (inactive)	–
CN(CCO)CCO	0.506% (inactive)	–
O=C(NC(O)C(Cl)(Cl)Cl)NC(O)C(Cl)(Cl)Cl (configuration not stated)	-4.15% [at 35.3 µM] (inactive)	–

assay: qHTS assay to identify small molecule agonists of the TGF-beta/Smad signaling pathway - cell viability counter screen (AID 1346829); settings: SBE-bla HEK293T viability, CellTiter-Glo luminescence, 5 h; series mostly up to 76.8 µM; activity change, negative = cytotoxicity: at the top concentration; also: nearly all actives have a fitted effect of over 45% in size; also: potency is read from the fitted curve at half-maximal effect; as to activity change, negative = cytotoxicity: top concentration of the series differs between compounds
How it was run: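 In parallel with the Smad reporter read, viability of HEK 293T cells stably carrying SBE-bla is quantified by ATP luminescence following 5 hr compound treatment.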

Compound	activity change, negative = cytotoxicity	Potency
CC(C)(C)C(=O)Cl	-5.83% (inactive)	–
O=C1C2CC=CCC2C(=O)N1SC(Cl)(Cl)Cl (configuration not stated)	–	inactive and 48.2 µM (active)
O=C(Cl)C(Cl)Cl	2.29% (inactive)	–
C/C=C/CC#N	2.38% (inactive)	–
S=C=S	1.33% (inactive)	–
O=C1CC(=O)NC(=O)N1	0.301% (inactive)	–
CCN(CCO)CCO	-0.759% (inactive)	–
ClC1=C(Cl)C2(Cl)C(CBr)CC1(Cl)C2(Cl)Cl (configuration not stated)	0.0573% [at 35.3 µM] (inactive)	–
CCOC(=O)c1ncn2c1CN(C)C(=O)c1c(I)cccc1-2	3.21% [at 35.3 µM] (inactive)	–
COc1ccccc1OC	9.31% (inactive)	–
c1cncc([C@@H]2CCCCN2)c1	3.07% (inactive)	–
CCOP(=S)(OCC)Oc1ccc(Cl)cc1Cl	8.48% (inactive)	–
CC(Cc1ccccc1)NCCn1cnc2c1c(=O)n(C)c(=O)n2C (configuration not stated)	1.67% (inactive)	–
CC(C)(O)C(Cl)(Cl)Cl	-4.12% [at 35.3 µM] (inactive)	–
O=C(Cl)CCl	-0.782% (inactive)	–
C=C1C[C@@H]2[C@H](CC[C@]3(C)C(=O)CC[C@@H]23)[C@@]2(C)C=CC(=O)C=C12	0.119% [at 35.3 µM] (inactive)	–
N#CN	8.07% [at 200 µM] (inactive)	–
CCN(CCO)CCn1c(Cc2ccccc2)nc2c1c(=O)n(C)c(=O)n2C	1.8% [at 35.3 µM] (inactive)	–

Compound	activity change, negative = cytotoxicity	Potency
CC[C@H](N)c1ccccc1	6.2% (inactive)	–
C=CC1(C)OC(=O)N(c2cc(Cl)cc(Cl)c2)C1=O (configuration not stated)	–	inactive
CN=CNc1ccc(C)cc1C	-0.574% (inactive)	–
O=C(Cl)C(Cl)(Cl)Cl	0.122% (inactive)	–
CCOC(=O)C(Cl)Cc1cc(-n2nc(C)n(C(F)F)c2=O)c(F)cc1Cl (configuration not stated)	-5.17% (inactive)	–
Cc1cc(OC(=O)N(C)C)nn1C(=O)N(C)C	2.52% (inactive)	–
O=C(O)c1c(Cl)ccc2cc(Cl)cnc12	-4.4% (inactive)	–
COP(=O)(OC)O/C(C)=C/C(=O)N(C)C	-3.75% (inactive)	–
Cn1c(CCCC(=O)O)nc2cc(N(CCCl)CCCl)ccc21	-4.57% [at 35.3 µM] (inactive)	–
CS(=O)(=O)Cl	1.25% (inactive)	–
CCC(C(N)=O)N1CCCC1=O (configuration not stated)	-3.53% [at 35.3 µM] (inactive)	–
CN(CCO)CCO	-3.93% (inactive)	–
NCCOS(=O)(=O)O	-7.36% (inactive)	–
C=CCCC#N	0.357% (inactive)	–
O=C(NC(O)C(Cl)(Cl)Cl)NC(O)C(Cl)(Cl)Cl (configuration not stated)	3.63% [at 35.3 µM] (inactive)	–
COc1cccc(C=O)c1	-1.11% (inactive)	–
CCC(C)C(C)(COC(N)=O)COC(N)=O (configuration not stated)	0.416% [at 35.3 µM] (inactive)	–
